{"source": "paper PMC5540273", "about": "(PLoS ONE, 2017);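 note: KINOMEscan kinase panel screen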", "data": [{"system": "INSRR", "conditions": "concentration: 1 μM, replicates: in singlicate; n = 1", "units": {"%Inh": "%"}, "values": [{"smiles": "COc1cc2ncnc(Nc3ccc(OCc4ccccc4Br)c(Cl)c3)c2cc1OC.Cl", "note": "[GI261590]", "%Inh": 0}, {"smiles": "CSc1nn2c(=O)cc(N3CCOCC3)nc2n1Cc1cccc(Cl)c1Cl", "note": "[GSK2347225]", "%Inh": 0}, {"smiles": "Fc1cccc(COc2ccc(Nc3ncnc4sc(-c5ccc[nH]5)cc34)cc2Cl)c1", "note": "[GW707818]", "%Inh": 0}, {"smiles": "Cl.O=S(=O)(c1cccc(F)c1)c1ccc(Nc2ncnc3cc(Br)sc23)cc1Cl", "note": "[GSK306886]", "%Inh": 0}, {"smiles": "CN1c2ccc(-c3ccc(C(=O)NCCO)cc3)cc2-c2[nH]ncc2S1(=O)=O", "%Inh": 0}, {"smiles": "Nc1nc(-c2ccc3c(N)n[nH]c3c2)cc(N2CCCCC2)n1", "note": "[GSK2228768]", "%Inh": 0}, {"smiles": "Cn1ccc2ncnc(Oc3ccc(NC(=O)Nc4cccnc4)c(Cl)c3)c21", "%Inh": 0}, {"smiles": "Clc1cc(Nc2ncnc3cc[nH]c23)ccc1OCc1ccccn1", "%Inh": 0}, {"smiles": "Cl.Cl.c1ccc(-c2cc3ccncc3cc2OC2CCNCC2)cc1", "note": "[GSK1122999]", "%Inh": 0}, {"smiles": "Fc1ccc(Nc2nccc(-c3c(-c4ccc(Cl)cc4)nn4ncccc34)n2)cc1F", "note": "[GW829058]", "%Inh": 20}, {"smiles": "C[C@H]1CC[C@@H](C(=O)Nc2ccccc2)CN1c1cc(-c2ccc3c(N)n[nH]c3c2)nc(N)n1", "note": "[GSK2283293]", "%Inh": 0}, {"smiles": "FC(F)(F)c1cc(Nc2nccc(-c3c(-c4ccc(Cl)cc4)nn4ncccc34)n2)ccc1Cl", "note": "[GW829351]", "%Inh": 0}, {"smiles": "FC(F)(F)c1ccc(-c2cc(-c3c[nH]nc3-c3ccccn3)ccn2)cc1", "note": "[GW599550]", "%Inh": 0}, {"smiles": "Nc1nc(-c2cccnc2)c(-c2ccnc3ccccc23)s1", "note": "[GW684083]", "%Inh": 0}, {"smiles": "Cl.c1ccc(Cn2ncc3cc(Nc4ncnc5ccccc45)ccc32)cc1", "note": "[GW273749]", "%Inh": 0}, {"smiles": "O=C(NCCCN1CCCC1=O)c1cnc(NCc2cc(Cl)ccc2Cl)nc1NC1CCNCC1", "%Inh": 13}, {"smiles": "Cc1ccc(O)cc1Nc1cc(C(F)(F)F)nc2ccc(-c3ccncc3)cc12", "note": "[GW630823]", "%Inh": 0}, {"smiles": "C[C@@H]1CCN(C(=O)CO)C[C@@H]1N(C)c1ncnc2[nH]ccc12", "%Inh": 9}, {"smiles": "COc1ccc(NC(=O)Nc2ccc(C)c(-c3ccc(C(=O)Nc4ccncc4)cc3)c2)cc1", "note": "[GSK1398475]", "%Inh": 0}, {"smiles": "O=c1cc(N2CCOCC2)nc2n(Cc3cccc(Cl)c3)ccn12", "note": "[GSK2296823]", "%Inh": 0}, {"smiles": "CC(C)N1CCC(n2cnc(-c3ccc(F)cc3)c2-c2ccnc(N)n2)CC1", "note": "[SB-223132]", "%Inh": 0}, {"smiles": "Clc1cccc(-c2nc(Nc3ccncc3)c3ccccc3n2)c1", "note": "[GW873004]", "%Inh": 4}, {"smiles": "COC(=O)c1c(-c2ccccc2)c2cc(Cl)ccc2c(=O)n1Cc1ccc(S(C)(=O)=O)cc1", "%Inh": 0}, {"smiles": "Oc1ccc2ncnc(Nc3ccc(OCc4ccccc4)cc3)c2c1", "note": "[GI262866]", "%Inh": 18}, {"smiles": "COc1cc2c(Nc3cccc(NC(=O)c4ccccc4)c3)ncnc2cc1OCCCN1CCOCC1", "note": "[GSK223810]", "%Inh": 7}, {"smiles": "CCc1nc(-c2cccc(C)c2)c(-c2ccnc(NC(=O)c3ccccc3)c2)s1", "%Inh": 0}, {"smiles": "Clc1ccc(-c2cc(-c3c[nH]nc3-c3ccccn3)ccn2)cc1", "note": "[GW681251]", "%Inh": 0}, {"smiles": "Nc1nc(-c2ccc3c(N)n[nH]c3c2)cc(N2CCC[C@@H](C(=O)Nc3ccccc3)C2)n1.O=C(O)C(F)(F)F.O=C(O)C(F)(F)F", "note": "[GSK2288359]", "%Inh": 0}, {"smiles": "CCn1c(-c2ccncc2)nc2cnccc21", "note": "[SB-735216]", "%Inh": 0}, {"smiles": "Cn1ccc2ncnc(Nc3ccc(Oc4cccc(Cl)c4)c(Cl)c3)c21", "%Inh": 0}, {"smiles": "Fc1ccc(-c2ncn(CCCNCc3ccccc3)c2-c2ccncc2)cc1", "%Inh": 5}, {"smiles": "CC(C)(C)OC(=O)NC1CCCN(c2cc(-c3ccc4c(N)n[nH]c4c3)nc(N)n2)C1", "note": "(centres unmarked) [GSK2286096]", "%Inh": 0}, {"smiles": "CC(=O)Nc1n[nH]c2ncc(-c3ccccc3)cc12", "note": "[SB-548492]", "%Inh": 12}, {"smiles": "COc1ccc(Nc2nccc(N3CCC(NC(=O)Nc4ccc5c(c4)OCO5)C3)n2)cc1", "note": "(centres unmarked) [GSK1379745]", "%Inh": 0}, {"smiles": "CN1CCC(n2cnc(-c3ccc(F)cc3)c2-c2ccnc(NC3CCNCC3)n2)CC1", "note": "[SB-229482]", "%Inh": 0}]}]}
